Reference: article PMC7826789 (International Journal of Molecular Sciences, 2021)

Experiments:
Conditions in all cases: Compound Concentration (nM):1000
CSNK2A2 = test system: CSNK2A2
CTK = test system: T1, CTK
T1 construct: gene MATK

DAPK1 = test system: DAPK1
DAPK2 = test system: DAPK2
DAPK3 = test system: DAPK3
DCAMKL1 = test system: T2, DCAMKL1
T2 construct: gene DCLK1

DCAMKL2 = test system: T3, DCAMKL2
T3 construct: gene DCLK2

DCAMKL3 = test system: T4, DCAMKL3
T4 construct: gene DCLK3

DDR1 = test system: DDR1
DDR2 = test system: DDR2
DLK = test system: T5, DLK
T5 construct: gene MAP3K12

DMPK2 = test system: T6, DMPK2
T6 construct: gene CDC42BPG

DMPK = test system: DMPK
DRAK1 = test system: T7, DRAK1
T7 construct: gene STK17A

DRAK2 = test system: T8, DRAK2
T8 construct: gene STK17B

DYRK1A = test system: DYRK1A
DYRK1B = test system: DYRK1B
DYRK2 = test system: DYRK2
EGFR(E746-A750del) = test system: EGFR(E746-A750del)
EGFR(G719C) = test system: EGFR(G719C)
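Note: KINOMEscan scanMAX binding as percent activity remaining versus control; lower means stronger binding.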

Structure (SMILES)	Percent Control (CSNK2A2)	Percent Control (CTK)	Percent Control (DAPK1)	Percent Control (DAPK2)	Percent Control (DAPK3)	Percent Control (DCAMKL1)	Percent Control (DCAMKL2)	Percent Control (DCAMKL3)	Percent Control (DDR1)	Percent Control (DDR2)	Percent Control (DLK)	Percent Control (DMPK2)	Percent Control (DMPK)	Percent Control (DRAK1)	Percent Control (DRAK2)	Percent Control (DYRK1A)	Percent Control (DYRK1B)	Percent Control (DYRK2)	Percent Control (EGFR(E746-A750del))	Percent Control (EGFR(G719C))
O=C(Nc1n[nH]c2nc(-c3ccc(O)cc3)c(Br)cc12)C1CC1 [SB-725317]	85%	100%	55%	34%	34%	89%	100%	3.5%	98%	100%	100%	100%	23%	100%	95%	24%	7.4%	6.6%	91%	100%
COc1cc(N2CCN(C(C)C)CC2)ccc1Nc1nc(Nc2ccc(F)cc2C(=O)NC[C@@H](O)CO)c2cc[nH]c2n1 [GSK1392956A]	88%	95%	13%	6.8%	4.3%	78%	100%	100%	98%	100%	77%	75%	100%	87%	93%	53%	75%	24%	74%	94%
C/C(Nc1ccc(S(N)(=O)=O)cc1)=C1/C(=O)Nc2ccccc21 [GW335962X]	21%	84%	94%	93%	96%	80%	80%	100%	95%	100%	73%	97%	99%	100%	97%	77%	93%	46%	100%	91%
CC1=C(C(=O)Nc2ccc3[nH]ncc3c2)C(c2ccc(Cl)c(Cl)c2)CC(=O)N1 (stereo not drawn) [GSK299115A]	79%	62%	81%	83%	81%	83%	55%	45%	88%	81%	77%	82%	100%	100%	84%	70%	59%	68%	98%	66%
NS(=O)(=O)c1ccc(N/N=C2\C(=O)Nc3ccc(-c4cnco4)cc32)cc1 [GW276655]	7%	78%	60%	70%	56%	78%	87%	100%	100%	100%	100%	94%	72%	60%	36%	2.5%	79%	4%	100%	83%
COc1cc(C=NNc2ncnc3c2cnn3-c2ccccc2)ccc1O [GW513184X]	5.6%	100%	100%	100%	100%	90%	100%	100%	100%	100%	96%	100%	100%	83%	71%	53%	66%	28%	26%	58%
NS(=O)(=O)c1ccc(N/N=C2\C(=O)Nc3ccc(C(=O)NCc4ccncc4)cc32)cc1 [GW300657X]	28%	97%	63%	65%	51%	67%	83%	72%	100%	89%	76%	91%	100%	0.3%	4.7%	63%	97%	37%	91%	100%
C[C@@H](Oc1cc(-n2cnc3ccc(OC4CCN(C)CC4)cc32)sc1C(N)=O)c1ccccc1Cl [GSK579289A]	8.4%	100%	29%	49%	28%	70%	83%	89%	92%	90%	78%	100%	80%	100%	93%	100%	100%	49%	92%	81%
NS(=O)(=O)c1ccc(N/N=C2\C(=O)Nc3ccc(C(=O)NCCc4c[nH]cn4)cc32)cc1 [GW300660X]	1.4%	100%	44%	100%	15%	65%	100%	100%	100%	100%	100%	100%	100%	3.8%	12%	50%	100%	11%	100%	100%
NS(=O)(=O)c1ccc(N/N=C2\C(=O)Nc3ccc(Cl)cc32)cc1 [GW280670X]	54%	100%	100%	100%	100%	94%	100%	100%	100%	100%	96%	100%	100%	100%	100%	100%	100%	93%	100%	100%
Cl.O=C(O[C@H]1CN[C@H](C#Cc2cc3ncnc(Nc4ccc5c(cnn5Cc5ccccc5)c4)c3s2)C1)N1CCOCC1 [GSK200398A]	70%	89%	95%	100%	100%	82%	100%	100%	92%	100%	71%	100%	100%	89%	99%	76%	100%	84%	38%	0.1%
COc1cccc(-c2c[nH]c3c(N/N=C/c4ccncc4)ncnc23)c1 [GW814408X]	1.5%	100%	100%	100%	100%	100%	100%	56%	86%	60%	87%	82%	100%	17%	32%	7.6%	24%	8.3%	12%	27%
COc1cc2ncnc(Nc3ccc4c(cnn4Cc4ccccc4)c3)c2cc1OC.Cl [GW282449A]	100%	84%	100%	100%	100%	100%	100%	100%	91%	100%	87%	100%	100%	100%	100%	100%	97%	87%	6.7%	0%
COc1ccc2cc(-c3c(-c4ccncc4)nc(-c4ccc(S(C)(=O)=O)cc4C)n3C)ccc2c1 [SB-633825]	79%	62%	96%	88%	82%	71%	85%	89%	2%	58%	84%	41%	100%	93%	79%	77%	100%	70%	57%	66%
CCc1ccc(Oc2nccc(-c3c(-c4ccc(F)cc4)ncn3C3CCNCC3)n2)cc1 [SB-242719]	69%	89%	92%	74%	69%	77%	81%	100%	73%	94%	100%	2.1%	100%	77%	55%	95%	98%	76%	46%	69%
COc1ccc2c(-c3ccnc(Nc4cccc(OC(F)(F)F)c4)n3)cnn2n1 [GW810372X]	59%	100%	100%	98%	100%	100%	100%	100%	100%	100%	92%	100%	100%	81%	100%	35%	13%	45%	99%	97%
COc1ccc(COc2ccc(Cc3cnc(N)nc3N)cc2OC)cc1 [GW632580X]	70%	94%	94%	91%	91%	94%	78%	100%	78%	100%	97%	100%	100%	100%	100%	88%	100%	81%	100%	85%
COc1ccc2[nH]c3c4[nH]c5ccc(OC)cc5c4c4c(c3c2c1)C(=O)NC4=O [GW296115X]	56%	93%	22%	4.9%	4.8%	90%	90%	19%	77%	72%	77%	84%	56%	0.4%	2.2%	48%	79%	50%	20%	64%
